Reference: PubChem BioAssay (NCATS)
Records with an inconclusive call do not appear. Activity calls are given as the source filed them. Calls come from the whole dose curve; as a rule, active = well fitted inhibition curve with a large enough effect; inconclusive = small, poorly fitted or top-dose-only effect; inactive = no such curve, though single readings can be large or run the other way. Square brackets hold non-standard residues; d marks the D form. Peptide text beside a SMILES is read from it. * marks the point of attachment. pGlu = O=C1CC[C@@H](C(=O)O)N1; Thz = O=C(O)[C@@H]1CSCN1; PhAc = O=C(Cc1ccccc1)*

Each molecule was assayed against Retinaldehyde dehydrogenase 3 (Homo sapiens) (UniProt P47895) (assay: qHTS for Inhibitors of the Aldehyde Dehydrogenase Family (ALDH1A3) Primary screen (AID 2061315;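 note: plate controls were DMSO vehicle for no effect and reference inhibitor for full effect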)). Conditions: ALDH inhibition qHTS; series mostly up to 56 µM; activity change, negative = inhibition: at the top concentration.

| Structure (SMILES) | activity change, negative = inhibition | Potency |
| --- | --- | --- |
| C[C@@H]1C(=O)O[C@H]2[C@@H](O)C34[C@H]5C[C@@H](C(C)(C)C)C36[C@@H](OC(=O)[C@@H]6O)O[C@@]4(C(=O)O5)[C@@]12O (stereo not given in full) | -12.1% (inactive) | – |
| CNC(=O)O[C@H]1COc2ccc(N3CCN(C4COC4)CC3)cc2[C@@H]1NC(=O)c1ccc(F)cc1 | 15.8% (inactive) | – |
| CC(C)NCC(C(=O)N1CCN(c2ncnc3c2C(C)CC3O)CC1)c1ccc(Cl)cc1 (stereo not given) | -24.1% (inactive) | – |
| Cc1ccc(N2CCN(CCC3NC(=O)c4ccccc43)CC2)cc1C (stereo not given) | -15% (inactive) | – |
| CCN1CCN(Cc2ccc(NC(=O)c3ccc(C)c(Oc4ncnc5[nH]c(C)cc45)c3)cc2C(F)(F)F)CC1 | 18% (inactive) | – |
| O=c1cc(N2CCOCC2)nc2c3ccccc3ccn12 | 8.31% (inactive) | – |
| CC(C)(F)CC(NC(c1ccc(-c2ccc(S(C)(=O)=O)cc2)cc1)C(F)(F)F)C(=O)NC1(C#N)CC1 (stereo not given) | 12.5% (inactive) | – |
| O=C(CNC(=O)c1cccc(C(F)(F)F)c1)N[C@@H]1CCN(Cc2ccc(Cl)cc2)C1 | 14.8% (inactive) | – |
| C[C@@H](NC(=O)c1cc(C(=O)N[C@@H](Cc2ccccc2)[C@H](O)CNC2CC2)cc(N(C)S(C)(=O)=O)c1)c1ccccc1 | -6.58% (inactive) | – |
| CCOC(=O)CNC(=O)[C@@H]1CCCN1C(=O)Cc1ccccc1 (PhAc-Pro-Gly-OEt) | 10.5% (inactive) | – |
| COc1cc(Br)c(Nc2nc(-c3c(C)nc4ncccn34)cs2)c(Br)c1 | 14.7% (inactive) | – |
| Cc1cc(C)nc(NS(=O)(=O)c2ccc(NC(=S)NC(=O)COc3ccc(Br)cc3Cl)cc2)n1 | 17.2% (inactive) | – |
| O=C(COc1ccc2ccccc2c1Br)Nc1cccnc1 | 2.87% (inactive) | – |
| Nc1nc2c(ncn2[C@@H]2O[C@H](CO)[C@@H](O)[C@H]2O)c(=O)[nH]1 | -10.9% (inactive) | – |
| N[C@@H](CC(=O)Nc1ccc(Oc2cc(F)c(F)cc2Br)cc1)C(=O)O | 8.64% (inactive) | – |
| O=C(NCc1ccc(OC(F)(F)F)cc1)C1c2ccccc2C(=O)N1C1CCOCC1 (stereo not given) | 4.17% (inactive) | – |
| c1ccc(CN(CC2=NCCN2)c2ccccc2)cc1 | -0.0922% (inactive) | – |
| O=C(N[C@H](Cc1cscn1)C(=O)N[C@@H](CC1CCCCC1)[C@@H](O)[C@@H](O)C1CC1)c1nc2ccccc2[nH]1 | 18.4% (inactive) | – |
| CN(C)CC(c1ccc(O)cc1)C1(O)CCCCC1 (stereo not given) | 12.6% (inactive) | – |
| O=C(NCc1ccc(F)cc1)C(=O)c1c[nH]c2ccccc12 | 0.783% (inactive) | – |

| Structure (SMILES) | activity change, negative = inhibition | Potency |
| --- | --- | --- |
| CC(Cc1cc2c(c(C(N)=O)c1)N(CCCO)CC2)NCCOc1ccccc1OCC(F)(F)F (stereo not given) | 12.3% (inactive) | – |
| CCn1c2ccccc2c2cc(CNC)ccc21 | – | inactive |
| CCN(CC)C(=O)Nc1ccc(OCC(O)CNC(C)(C)C)c(C(C)=O)c1 (stereo not given) | -8.09% (inactive) | – |
| CC1(C)C(=O)C(C)(C)c2cc(C(=O)Nc3ccc(C(=O)O)cc3)ccc21 | 1.76% (inactive) | – |
| CC(C)(C)C1CCN(C(=O)n2ncc(C(O)(c3ccccc3)c3ccccc3)n2)CC1 | -1.36% (inactive) | – |
| N[C@@H](CC(=O)N1CCn2c(nnc2C(F)(F)F)C1)Cc1[nH]nc2c(F)c(F)ccc12 | 0.759% (inactive) | – |
| Cc1[nH]c2ccccc2c1CC(=O)N[C@@H](Cc1ccccc1)C(=O)N(C)c1ccccc1 | 7.73% (inactive) | – |
| N[C@@H]1c2cccnc2[C@H](OC(=O)N2CCC(n3c(=O)[nH]c4ncccc43)CC2)CC[C@H]1c1cccc(F)c1F | 30.6% (inactive) | – |
| CC(NCCCc1cccc(C(F)(F)F)c1)c1cccc2ccccc12 (stereo not given) | 17.2% [at 28 µM] (inactive) | – |
| CN(C)S(=O)(=O)c1ccc(NC(=S)N2CCC(C(O)(c3ccccc3)c3ccccc3)CC2)cc1 | 18.3% (inactive) | – |
| CC(C)[N+]1(C)C2CCC1CC(OC(=O)C(CO)c1ccccc1)C2 (stereo not given) | 8.17% (inactive) | – |
| CCOc1nc2c(N)ncnc2n1CC | 11.8% (inactive) | – |
| O=C(O)c1ccccc1NC(=O)N1CCC(c2ccccc2C(F)(F)F)CC1 | 16.9% (inactive) | – |
| CC1(C)[C@H]2C[C@H](C/C=C\CCCC(=O)O)[C@@H](NC(=O)c3csc4ccc(O)cc34)[C@@H]1C2 | -10.3% (inactive) | – |
| CCCCc1c(-c2ccc(OC)cc2)[nH]c2nccnc12 | 10.1% (inactive) | – |
| COc1ccccc1-n1c(SCC(=O)Nc2nc3ccc(C)cc3s2)nc2c(c1=O)SCC2 | 9.54% [at 28 µM] (inactive) | – |
| CC1=C(/C=C/C(C)=C\C=C\C(C)=C/C(=O)O)C(C)(C)CCC1 | -8.48% (inactive) | – |
| O=C1CC[C@@H](C(=O)N2CSC[C@H]2C(=O)O)N1 ([pGlu]-[Thz]-OH) | -4.52% (inactive) | – |
| C=CCCN1CCC2(CC1)CN(C(=O)c1c(F)cccc1F)c1ccc(Cl)cc12 | 21.4% (inactive) | – |
| COc1cc(Nc2nc3c(s2)CCCC3c2ccccc2)ccc1-n1cnc(C)c1 (stereo not given) | 0.24% [at 11.2 µM] (inactive) | – |
